Screens (PubChem)
ATXN2 expr inh = Primary qHTS for Inhibitors of ATXN expression; HEK-293 ATXN2-luciferase reporter, luminescence, 24 h; Potency, µM (top dose mostly 57 µM), for the others: top-dose activity change, negative = inhibition, usual class: inhibitors; 360,000 compounds, 0.72% hits; also: potency is read from the fitted curve at half-maximal effect; % is scaled to controls: 0 for no effect and ±100 for the full control effect; nearly all actives have a fitted effect of over 55% in size
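qHTS (up to 57 uM final) was run with 24 h compound exposure of reporter cells at 37 °C. Each well was multiplexed: SteadyGlo luminescence measured ATXN2-luciferase expression after a fluorogenic Gly-Phe-AFC viability readout (25 uM final).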
ALOX12 inh = Primary qHTS assay for inhibitors of human arachidonate 12S-lipoxygenase (ALOX12): Round 2 | purified 12hLO, xylenol orange hydroperoxide absorbance | Potency, µM (titrated, usually from 108 µM), for the others: at the top dose activity change, negative = inhibition, actives largely listed as inhibitors | 580,000 compounds, 1.1% hits | AID 1671190, 2021; also: potency is read from the fitted curve at half-maximal effect; % is scaled to controls: 0 for no effect and ±100 for the full control effect
Target sequence (P18054 whole entry, looked up): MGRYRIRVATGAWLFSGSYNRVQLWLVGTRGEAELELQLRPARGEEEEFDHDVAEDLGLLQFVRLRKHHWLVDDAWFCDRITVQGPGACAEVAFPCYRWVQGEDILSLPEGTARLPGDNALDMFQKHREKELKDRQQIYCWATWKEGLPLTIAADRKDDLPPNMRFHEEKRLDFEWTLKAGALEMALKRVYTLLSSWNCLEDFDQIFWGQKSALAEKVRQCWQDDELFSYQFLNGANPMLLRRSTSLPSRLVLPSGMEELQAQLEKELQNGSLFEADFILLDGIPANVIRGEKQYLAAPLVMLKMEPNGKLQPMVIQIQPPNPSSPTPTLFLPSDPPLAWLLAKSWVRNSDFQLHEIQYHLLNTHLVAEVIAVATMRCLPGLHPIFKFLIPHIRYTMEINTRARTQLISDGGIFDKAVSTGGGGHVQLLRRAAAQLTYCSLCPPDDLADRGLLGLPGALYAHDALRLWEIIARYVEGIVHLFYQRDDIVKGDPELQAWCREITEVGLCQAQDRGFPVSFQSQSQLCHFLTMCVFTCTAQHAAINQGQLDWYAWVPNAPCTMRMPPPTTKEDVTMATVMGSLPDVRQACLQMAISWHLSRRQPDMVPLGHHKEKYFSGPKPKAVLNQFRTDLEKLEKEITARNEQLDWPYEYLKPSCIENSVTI
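Purified human 12hLO (150 nM final) in 25 mM Hepes, 0.01% Triton X-100, pH 7.0 was preincubated 15 min at room temperature with compound. Then 40 uM arachidonic acid was added, 30 min. Hydroperoxide was read by Fe-XO absorbance ratio 573/405 nm.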
SK-N-SH 3D tox = qHTS of pediatric cancer cell lines to identify multiple opportunities for drug repurposing: Orthogonal 3D viability screen for SK-N-SH cells; SK-N-SH 3D spheroid viability, PI/Hoechst imaging, 72 h; 65 compounds, 70% hits; AID 1347135, 2019; shares compounds with ATXN2 expr inh; Potency, µM (highest dose often 30.7 µM), hits mostly inhibitors
SJGBM2 3D viab = qHTS of pediatric cancer cell lines to identify multiple opportunities for drug repurposing: Orthogonal 3D viability screen for SJ-GBM2 cells; shares compounds with ATXN2 expr inh; SJ-GBM2 3D spheroid viability, PI/Hoechst imaging, 72 h; Potency, µM (top dose mostly 30.7 µM), most hits filed as inhibitors; 65 compounds, 80% hits; AID 1347136, 2019
Daoy spheroid = qHTS of pediatric cancer cell lines to identify multiple opportunities for drug repurposing: Orthogonal 3D viability screen for Daoy cells | shares compounds with ATXN2 expr inh | Potency, µM (doses to about 30.7 µM), hits mostly inhibitors | Daoy 3D spheroid viability, PI/Hoechst imaging, 72 h | 65 compounds, 50% hits
TC32 3D caspase = qHTS of pediatric cancer cell lines to identify multiple opportunities for drug repurposing: Orthogonal 3D caspase screen for TC32 cells; shares compounds with ATXN2 expr inh; TC32 3D spheroids, caspase-3/7 fluorescence imaging, 24 h; Potency, µM (top dose mostly 30.7 µM), most hits filed as inhibitors; 65 compounds, 30% hits; AID 1347138, 2019
TC32 3D tox = qHTS of pediatric cancer cell lines to identify multiple opportunities for drug repurposing: Orthogonal 3D viability screen for TC32 cells; shares compounds with ATXN2 expr inh; TC32 3D spheroid viability, PI/Hoechst imaging, 72 h; Potency, µM (top dose mostly 30.7 µM), most hits filed as inhibitors; 65 compounds, 60% hits
MG63 3D tox = qHTS of pediatric cancer cell lines to identify multiple opportunities for drug repurposing: Orthogonal 3D viability screen for MG 63 (6-TG R) cells; AID 1347140, 2019; MG-63 (6-TG R) 3D spheroid viability, PI/Hoechst imaging, 72 h; Potency, µM (doses to about 30.7 µM), hits mostly inhibitors; 65 compounds, 50% hits; shares compounds with ATXN2 expr inh
RD 3D tox = qHTS of pediatric cancer cell lines to identify multiple opportunities for drug repurposing: Orthogonal 3D viability screen for RD cells; Potency, µM (highest dose often 30.7 µM), hits mostly inhibitors; shares compounds with ATXN2 expr inh; 65 compounds, 50% hits; RD rhabdomyosarcoma 3D spheroid viability, PI/Hoechst imaging, 72 h
* hit, by the source's call; [ ] = remark or other dose. Only some compounds are listed: those with a hit (about 2.7% of all), similar ones and a draw of the others. Calls follow the shape of the dose curve; as a rule, active = well fitted curve in the direction sought with a large enough effect; inconclusive = small, poorly fitted or top-dose-only effect, or another doubt; inactive = no such curve, though single readings can be large; an effect the other way counts as inactive or inconclusive.

CO[C@H]1C[C@@H]2CC[C@@H](C)[C@@](O)(O2)C(=O)C(=O)N2CCCC[C@@H]2C(=O)O[C@H]([C@H](C)C[C@@H]2CC[C@H](OP(C)(C)=O)[C@H](OC)C2)CC(=O)[C@H](C)C=C(C)[C@@H](O)[C@@H](OC)C(=O)[C@H](C)C[C@H](C)C=CC=CC=C1C was read as ATXN2 expr inh 4.1% and ALOX12 inh -28.6%[57.4 µM].
For C[C@]1(c2nc3c(C(N)=O)cccc3[nH]2)CCCN1 the results were ATXN2 expr inh 12.0%, ALOX12 inh -6.5%[57.4 µM], SK-N-SH 3D tox 4.56µM*, SJGBM2 3D viab 4.06µM*, Daoy spheroid inconclusive, TC32 3D caspase inactive, TC32 3D tox inconclusive, MG63 3D tox inconclusive and RD 3D tox inactive.
`CC[C@@H]1C=C(C)C[C@H](C)C[C@H](OC)[C@H]2O[C@@](O)(C(=O)C(=O)N3CCCC[C@@H]3C(=O)O[C@H](C(C)=C[C@@H]3CC[C@H](Cl)[C@H](OC)C3)[C@H](C)[C@@H](O)CC1=O)[C@H](C)C[C@H]2OC` gave ATXN2 expr inh inconclusive, ALOX12 inh inconclusive, SK-N-SH 3D tox 16.2µM*, SJGBM2 3D viab 2.28µM*, Daoy spheroid 1.44µM*, TC32 3D caspase inactive, TC32 3D tox 20.4µM*, MG63 3D tox 3.62µM* and RD 3D tox inconclusive.
For Cc1ccccc1NC(=O)C1=C(Cl)CCCC1 the results were ALOX12 inh -4.8%.
Screening CC(C)CN1CC[C@H](c2nc3c(C(N)=O)cccc3[nH]2)C1 returned ALOX12 inh 24.8%[176 µM].
